# Active and inactive are the calls of the source.
# Tests used:
# Albumin (Bos taurus) = Albumin (Bos taurus) (UniProt P02769); assay: bovine serum albumin binders on microarray, profiling panel, artefact control for SMM control protein annotation, biochemical, small-molecule microarray, Alexa647 label, 635/667 nm fluorescence (AID 1118); conditions: BSA-A647 binding, fluorescence 635 nm, higher = more signal;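 note: score merges 667 nm emission intensity and signal-to-noise per printed compound spot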
# Albumin (Bos taurus), sequence (P02769 whole entry, looked up): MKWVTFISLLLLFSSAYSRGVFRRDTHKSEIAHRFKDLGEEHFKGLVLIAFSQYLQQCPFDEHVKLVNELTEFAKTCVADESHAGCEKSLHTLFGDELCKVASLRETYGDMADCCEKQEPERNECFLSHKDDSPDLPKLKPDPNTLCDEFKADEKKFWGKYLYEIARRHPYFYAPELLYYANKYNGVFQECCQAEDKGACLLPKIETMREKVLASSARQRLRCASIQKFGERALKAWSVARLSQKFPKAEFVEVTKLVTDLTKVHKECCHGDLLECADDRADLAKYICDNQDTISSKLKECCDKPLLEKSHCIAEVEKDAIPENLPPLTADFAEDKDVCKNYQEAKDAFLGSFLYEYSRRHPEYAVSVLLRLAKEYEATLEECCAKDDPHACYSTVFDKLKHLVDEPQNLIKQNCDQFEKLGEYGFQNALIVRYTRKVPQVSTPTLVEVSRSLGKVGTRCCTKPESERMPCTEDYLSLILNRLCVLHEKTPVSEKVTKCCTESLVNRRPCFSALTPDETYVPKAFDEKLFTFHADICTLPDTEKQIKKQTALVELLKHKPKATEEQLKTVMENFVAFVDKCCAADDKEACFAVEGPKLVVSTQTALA
# [1] = small-molecule microarray binders of probe aXIP, primary screen, biochemical, NeuroSMM set, 635/667 nm fluorescence (AID 1119); conditions: higher = more signal, called active from +8 up or from −8 down;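 note: probe is the protein aXip251-270 applied at 1 µg/mL to compound-printed slides; binding of probe to printed compounds measured as 667 nm fluorescence plus signal to noise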
# [2] = small-molecule binders of probe aNOTCH3, primary screen, biochemical, small-molecule microarray, 635/667 nm fluorescence (AID 1120); conditions: higher = more signal;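 note: probe is a biotin-tagged antibody raised against NOTCH3 rather than NOTCH3 protein; score merges spot fluorescence near 667 nm with spot signal to noise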
# [3] = small-molecule binders of probe aNOTCH2, primary screen, biochemical, small-molecule microarray, 635/667 nm fluorescence (AID 1121); conditions: higher = more signal;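 note: score merges feature fluorescence read at 667 nm with its signal to noise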
# [4] = molecular target: Carbonic anhydrase 2 (Homo sapiens) (UniProt P00918); assay: CAII small-molecule binders, profiling panel, biochemical, small-molecule microarray, Alexa647-labelled CAII (AID 1122); conditions: CAII-A647 binding fluorescence, higher = more signal
# [5] = COS7 lysate on small-molecule microarray, probe aHis, 635 nm (AID 1123); conditions: COS7 cell lysate, fluorescence, higher = more signal;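 note: z-score combines 667nm fluorescence intensity with signal-to-noise per printed compound spot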
# [6] = compound binding in COS7 lysate, probe aLAP1, primary screen, cell lysate, small-molecule microarray (AID 1124); conditions: probe aLAP1, fluorescence, higher = more signal;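 note: lysate comes from COS7 cells expressing LAP1 and is applied at 0.3 µg/mL; score merges spot fluorescence near 667 nm with signal-to-noise over triplicate slides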
# Sam68 (KHDRBS1) = assay: Sam68 small-molecule binders, primary screen, biochemical, small-molecule microarray, 635 nm fluorescence (AID 1125); conditions: small-molecule microarray binding, higher = more signal;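 note: score merges 667 nm channel intensity with signal to noise over triplicate slides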
# [7] = system: Chordin-like protein 2 (CHRDL2); assay: CHRDL2 small-molecule binders, primary screen, biochemical, small-molecule microarray, 635 nm fluorescence (AID 1126); conditions: small-molecule microarray binding, fluorescence 635 nm; higher = more signal;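 note: printed compound slides probed with Chrdl2 protein at 4 µg/mL for 1 h at 4 C; score merges 667 nm emission intensity with signal to noise over three replicate slides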
# [8] = molecular target: Concanavalin-A (Canavalia ensiformis) (UniProt P02866); assay: ConA small-molecule binders, primary screen, artefact control for SMM control protein annotation, biochemical, small-molecule microarray, Alexa647 label, 635 nm (AID 1127); conditions: ConA-A647 binding fluorescence, higher = more signal;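 note: z combines 667 nm emission intensity with signal-to-noise across three replicate slides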
# Concanavalin-A (Canavalia ensiformis), sequence (P02866 whole entry, looked up): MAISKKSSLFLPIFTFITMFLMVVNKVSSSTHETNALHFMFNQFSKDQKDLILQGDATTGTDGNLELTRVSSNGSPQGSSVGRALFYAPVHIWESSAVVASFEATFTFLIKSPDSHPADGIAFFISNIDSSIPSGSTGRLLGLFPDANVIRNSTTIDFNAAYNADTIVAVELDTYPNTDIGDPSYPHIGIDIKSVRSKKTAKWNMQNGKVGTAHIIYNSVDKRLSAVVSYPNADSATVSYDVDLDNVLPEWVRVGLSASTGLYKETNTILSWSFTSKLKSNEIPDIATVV
# [9] = anti-His antibody binders, primary screen, artefact control for SMM control protein annotation, biochemical, small-molecule microarray, 635 nm fluorescence (AID 1128); conditions: anti-His Alexa647 antibody binding, higher = more signal;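 note: score merges feature fluorescence with signal-to-noise for each printed compound spot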
# [10] = system: Human papillomavirus type 1a E7 protein (residues 1-88); assay: HPV1a E7 small-molecule binders, primary screen, biochemical, small-molecule microarray, residues 1-88, 635 nm (AID 1129); conditions: small-molecule microarray binding, fluorescence 635 nm; higher = more signal
# [11] = molecular target: Focal adhesion kinase 1 (Homo sapiens) (UniProt Q05397); assay: small-molecule microarray binders of FAK, primary screen, biochemical, 635/667 nm fluorescence, BSA, DTT (AID 1130); conditions: PTK2 binding, 635 nm fluorescence, higher = more signal;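 note: composite of spot emission at 667 nm and signal to noise over triplicate slides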
# Focal adhesion kinase 1 (Homo sapiens), sequence (Q05397 whole entry, looked up): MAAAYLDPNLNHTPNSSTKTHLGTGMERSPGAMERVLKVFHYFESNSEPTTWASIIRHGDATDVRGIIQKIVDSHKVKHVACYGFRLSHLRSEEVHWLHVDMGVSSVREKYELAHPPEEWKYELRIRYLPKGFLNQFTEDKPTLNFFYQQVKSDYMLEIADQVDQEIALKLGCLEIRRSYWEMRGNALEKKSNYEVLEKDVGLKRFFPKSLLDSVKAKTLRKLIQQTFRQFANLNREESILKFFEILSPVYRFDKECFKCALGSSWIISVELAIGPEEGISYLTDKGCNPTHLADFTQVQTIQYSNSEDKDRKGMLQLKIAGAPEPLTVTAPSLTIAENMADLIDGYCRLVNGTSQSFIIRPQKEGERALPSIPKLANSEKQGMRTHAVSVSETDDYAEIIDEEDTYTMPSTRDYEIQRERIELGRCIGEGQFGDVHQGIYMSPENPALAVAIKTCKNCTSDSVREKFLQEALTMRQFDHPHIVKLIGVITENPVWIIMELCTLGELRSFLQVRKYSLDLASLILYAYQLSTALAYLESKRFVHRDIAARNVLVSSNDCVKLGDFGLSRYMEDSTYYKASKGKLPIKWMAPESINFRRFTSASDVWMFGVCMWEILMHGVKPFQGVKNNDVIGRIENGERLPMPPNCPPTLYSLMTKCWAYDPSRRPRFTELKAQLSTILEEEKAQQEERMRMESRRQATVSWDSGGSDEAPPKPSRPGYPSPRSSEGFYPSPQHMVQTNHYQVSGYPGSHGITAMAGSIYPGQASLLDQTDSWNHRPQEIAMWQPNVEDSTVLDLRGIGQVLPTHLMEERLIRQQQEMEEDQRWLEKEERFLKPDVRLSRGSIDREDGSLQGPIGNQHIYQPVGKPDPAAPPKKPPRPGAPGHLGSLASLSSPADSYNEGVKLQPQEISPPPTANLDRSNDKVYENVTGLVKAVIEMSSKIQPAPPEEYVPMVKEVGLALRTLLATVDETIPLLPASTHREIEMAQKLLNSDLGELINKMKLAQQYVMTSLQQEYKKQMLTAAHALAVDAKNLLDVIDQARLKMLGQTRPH
# [12] = system: Fibrinogen (Alexa647-labelled); assay: fibrinogen binders on compound microarrays, profiling panel, artefact control for SMM control-protein annotation, biochemical, small-molecule microarray, 635/667 nm fluorescence (AID 1131); conditions: fibrinogen-A647 binding fluorescence, higher = more signal;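 note: z-score merges 667 nm fluorescence with per-spot signal-to-noise over triplicate slides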
# [13] = molecular target: Follistatin (Homo sapiens) (UniProt P19883); assay: follistatin binders on small-molecule microarrays, primary screen, biochemical, small-molecule microarray, 635/667 nm fluorescence (AID 1132); conditions: FST binding, 635 nm fluorescence, higher = more signal
# Follistatin (Homo sapiens), sequence (P19883 whole entry, looked up): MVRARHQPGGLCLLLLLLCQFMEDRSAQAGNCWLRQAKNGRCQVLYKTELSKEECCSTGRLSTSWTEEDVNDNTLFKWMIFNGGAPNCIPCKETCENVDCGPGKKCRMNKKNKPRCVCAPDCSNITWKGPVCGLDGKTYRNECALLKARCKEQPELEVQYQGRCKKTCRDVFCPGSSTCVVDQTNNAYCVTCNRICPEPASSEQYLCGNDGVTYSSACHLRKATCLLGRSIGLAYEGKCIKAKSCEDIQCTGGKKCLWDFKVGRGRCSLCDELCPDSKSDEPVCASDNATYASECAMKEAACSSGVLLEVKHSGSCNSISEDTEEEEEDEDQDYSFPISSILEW
# [14] = molecular target: Fibroblast growth factor 2 (Homo sapiens) (UniProt P09038); assay: FGF2 binders on small-molecule microarrays, primary screen, biochemical, small-molecule microarray, 635/667 nm fluorescence (AID 1133); conditions: small-molecule microarray binding, FGF2, fluorescence 635/667; higher = more signal
# Fibroblast growth factor 2 (Homo sapiens), sequence (P09038 whole entry, looked up): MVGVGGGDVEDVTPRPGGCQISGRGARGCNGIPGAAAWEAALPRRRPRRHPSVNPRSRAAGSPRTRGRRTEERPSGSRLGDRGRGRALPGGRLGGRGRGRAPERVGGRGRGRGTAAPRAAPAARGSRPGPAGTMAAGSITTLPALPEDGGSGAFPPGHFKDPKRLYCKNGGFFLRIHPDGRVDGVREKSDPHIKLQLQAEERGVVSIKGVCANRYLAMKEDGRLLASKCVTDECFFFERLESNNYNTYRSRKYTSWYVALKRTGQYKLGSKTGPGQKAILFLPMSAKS
# [15] = mitochondrial membrane potential change in A549 cells, profiling panel, cell-based, JC-1 fluorescence, basal, 24 h, 100 nL (AID 1138); conditions: higher = more signal;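 note: A549 lung adenocarcinoma cells under basal conditions with no added stimulus; test concentration not given here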
# Lefty1 = Lefty1 binders on small-molecule microarrays, primary screen, biochemical, small-molecule microarray, 635/667 nm fluorescence (AID 1139); conditions: small-molecule microarray binding, fluorescence 635/667; higher = more signal
# [16] = system: wheat germ agglutinin (Triticum aestivum), Alexa647-labelled; assay: wheat germ agglutinin binders on compound microarrays, profiling panel, artefact control for SMM control-protein annotation, biochemical, small-molecule microarray, 635/667 nm fluorescence (AID 1140); conditions: WGA-A647 binding, 635 nm fluorescence, higher = more signal;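 note: score merges 667 nm feature emission with signal to noise over triplicate slides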
# [17] = molecular target: Luciferin 4-monooxygenase (Photinus pyralis) (UniProt P08659); assay: firefly luciferase enzyme inhibitors, primary screen, biochemical, luminescence, purified enzyme, 2006 set (AID 1141); conditions: SteadyGlo luminescence, 30 min, higher = more signal, called active from +8 up or from −8 down;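 note: cell-free assay with purified firefly luciferase at 100 ng per well in PBS; test concentration not given here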
# Luciferin 4-monooxygenase (Photinus pyralis), sequence (P08659 whole entry, looked up): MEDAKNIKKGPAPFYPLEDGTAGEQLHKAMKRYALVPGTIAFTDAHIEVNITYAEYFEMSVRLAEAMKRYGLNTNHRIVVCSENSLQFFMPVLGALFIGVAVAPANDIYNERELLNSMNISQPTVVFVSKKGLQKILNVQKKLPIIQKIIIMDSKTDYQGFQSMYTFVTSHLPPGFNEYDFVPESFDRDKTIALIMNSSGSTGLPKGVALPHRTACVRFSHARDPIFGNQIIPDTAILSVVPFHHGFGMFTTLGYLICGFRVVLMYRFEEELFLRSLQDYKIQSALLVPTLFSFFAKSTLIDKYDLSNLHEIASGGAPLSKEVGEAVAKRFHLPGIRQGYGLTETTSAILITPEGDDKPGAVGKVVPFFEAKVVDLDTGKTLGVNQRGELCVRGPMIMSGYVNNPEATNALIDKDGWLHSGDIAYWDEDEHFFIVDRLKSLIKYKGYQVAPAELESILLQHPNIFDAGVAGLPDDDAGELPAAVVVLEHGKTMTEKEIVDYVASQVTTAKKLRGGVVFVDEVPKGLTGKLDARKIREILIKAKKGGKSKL
SMILES,composite z-score (Albumin (Bos taurus)),composite Z-score [1],composite z-score [2],composite z-score [3],composite z-score [4],composite z-score [5],composite z-score [6],composite z-score (Sam68 (KHDRBS1)),composite z-score [7],composite z-score [8],composite z-score [9],composite z-score [10],composite z-score [11],composite z-score [12],composite z-score [13],composite z-score [14],z-score [15],composite z-score (Lefty1),composite z-score [16],z-score [17]
COc1cccc([C@H]2Oc3ccc(OC)cc3C(=NO[C@@H](C)c3cc(-c4c(C)cc(C)cc4C)no3)[C@@H]2O)c1,-1.31,-0.238 (inactive),-0.305,-0.155,0.108,-0.552,0.843,-0.156,-0.861,-1.57,-0.314,-0.358,-0.364,-1.51,-2.57,-2.11,0.611,-2.4,-0.52,0.995 (inactive)
CC(=O)OC[C@H]1O[C@@H](ON=C(C)CCC(=O)OC[C@H]2O[C@H](C#Cc3ccccc3)C=C[C@@H]2Oc2ccc(C)cc2)[C@H](OC(C)=O)[C@@H](OC(C)=O)[C@@H]1OC(C)=O,0.635,-0.0164 (inactive),0.0493,-0.0714,0.273,0.989,0.0582,1.3,0.549,0.943,0.48,0.843,0.108,0.705,0.753,1.26,1.08,0.648,0.307,-0.305 (inactive)
O=C1C[C@@H](O)[C@@H](O)[C@@H]2[C@@H]3C(=O)N(C4CCCCC4)C(=O)[C@@H]3CC[C@@H]12,0.337,-0.228 (inactive),-0.104,-0.198,0.167,0.798,-0.244,0.546,0.36,0.448,0.69,0.54,-0.0599,0.705,0.373,0.134,0.457,0.66,0.282,0.137 (inactive)
COc1ccc(COC(=O)NN=C2C[C@@H](O)[C@@H](O)[C@@H]3[C@@H]4C(=O)N(Cc5ccc6c(c5)OCO6)C(=O)[C@@H]4CC[C@H]23)cc1,0.252,0.0467 (inactive),0.0534,-0.0523,-0.32,0.352,-0.257,-0.319,-0.486,-1.15,-0.0397,-0.474,-0.126,-0.261,-1.12,-1.21,0.419,-1.06,0.801,0.506 (inactive)
CON=C[C@@H](OC)[C@H](C)C=CCC(=O)OC,-0.518,0.0575 (inactive),-0.0014,-0.201,-0.312,0.157,-0.195,-0.258,0.231,-0.105,1.66,0.158,-0.069,-1.5,0.0902,0.0231,-0.223,0.0713,-0.115,-0.982 (inactive)
CCOC(=O)[C@H](Cc1ccccc1)NC(=O)CCC1CC(OC(=O)NCCc2ccc(F)cc2)CC2(CCCC(COC(=O)NCCC(C)C)O2)O1 (stereo not given in full),0.508,1.05 (inactive),0.0939,-0.114,0.28,1.17,-0.0236,1.31,0.0858,0.831,1.05,1.12,0.156,0.871,0.967,1.02,0.833,0.743,0.381,0.553 (inactive)
CC(C)=CCCC(C)=CCON=C1C[C@@H](O)[C@@H](O)[C@@H]2[C@@H]3C(=O)N(Cc4ccc5c(c4)OCO5)C(=O)[C@@H]3CC[C@H]12,0.0686,-0.16 (inactive),0.0568,0.428,0.389,1.17,0.206,0.945,0.957,-0.0491,0.364,0.838,-0.0613,0.855,0.779,0.613,-0.564,1.04,0.793,0.497 (inactive)
COC(=O)[C@H](C)NC(=O)CC=C[C@@H](C)[C@@H]1C=C[C@H](O)[C@@H](CO)O1,-0.453,-0.0756 (inactive),-0.0932,-0.237,-0.114,-0.346,-0.0681,0.457,1.33,-0.174,0.0816,0.228,-0.118,-0.0588,1.14,1,-0.142,1.39,-0.28,0.374 (inactive)
CO[C@H]1COC(=O)[C@H](C)COC(=O)[C@@H](OCc2ccccc2)C=C[C@@H]1C,0.0996,0.976 (inactive),-0.141,-0.12,-0.342,-0.051,-0.181,0.207,0.225,0.233,-0.49,-1.09,-0.317,-0.534,0.139,0.496,0.877,0.613,-0.49,-1.56 (inactive)
C[C@@H]1CC[C@@H](C(=O)O)N[C@H]1c1cccc(N2CCOCC2)c1,0.262,0.227 (inactive),0.0624,-0.126,0.295,0.531,-0.581,0.225,0.224,0.305,0.06,0.827,0.455,0.301,0.769,0.652,2.11,0.554,0.227,-1.34 (inactive)
CO[C@@H](C1CCCCC1)[C@@H](C)[C@H](OCc1cccc(Br)c1)[C@@H](C)CO,-0.0658,-0.188 (inactive),-0.207,-0.209,-0.17,-0.111,-0.0972,-0.0221,0.908,-0.153,-0.833,-0.0434,-0.299,-0.106,0.265,0.286,-0.72,0.407,-0.181,0.158 (inactive)

# Source: PubChem BioAssay
